Screening data from PubChem.
A selection: hits, their analogues and other compounds. The true share with any hit is near 12%.
ROMK primary – modulators of human ROMK potassium channel; Tet-inducible ROMK, thallium flux fluorescence; actives lie on both sides; P48048; 2% of 130,000 active; B-score at 10 µM; AID 1918;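 active = signal ratio slope over the read window, or its plate-corrected B-score, at least 3 SD from the plate mean, either direction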;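 note: B-score of the F/F0 ratio slope over 7 to 12 s after thallium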
WT yeast gro inh – growth inhibition of WT yeast, mitochondrial fusion screen; 2.1% of 190,000 active; mitochondrial fusion phenotypic screen, WT strain; inhibition, % at 10 µM; AID 1362; in the data active = inhibition above about 58%; tested in S. cerevisiae
INS promoter inh – TRM-6 insulin promoter activity inhibition. 0.9% of 130,000 active. inhibition, % at 2 µM. TRM-6 cells (human fetal islet line), insulin promoter-eGFP reporter, imaging; reporter expression induced with tamoxifen. AID 1273;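 active = inhibition above the mean plus 3 SD, with well images judged a real hit on visual review, cut at about 60% in these data, passing the limit was not always enough; inconclusive = inhibition over the cutoff but images rejected on review; inactive = inhibition not above the cutoff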
Ins promoter up – MIN6 insulin promoter up-regulation; AID 1625; z-score at 5 µM; 0.3% of 190,000 active; MIN6 insulin promoter-GFP reporter, high-content imaging; stronger effect = higher value;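 active = z-score above 3 at 5 µM with at least 500 cells counted in the well; inconclusive = wells under 500 cells, flagged as cytotoxic or low count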
Cl transport mod – modulates chloride dependent transport by human KCC2. Q9H2X9. KCC2 cells, thallium flux FluoZin-2 fluorescence. B-score of Tl+ flux slope (higher = more flux/activation; lower = inhibition) at 10 µM. 2.2% of 190,000 active. AID 1456;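 active = thallium flux slope and its plate-corrected score both differing from the plate sample mean at a set confidence after two filtering rounds, in either direction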;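 note: slope of fluorescence scaled to starting intensity during 10 to 20 s after thallium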
Target sequence (Q9H2X9 whole entry, looked up): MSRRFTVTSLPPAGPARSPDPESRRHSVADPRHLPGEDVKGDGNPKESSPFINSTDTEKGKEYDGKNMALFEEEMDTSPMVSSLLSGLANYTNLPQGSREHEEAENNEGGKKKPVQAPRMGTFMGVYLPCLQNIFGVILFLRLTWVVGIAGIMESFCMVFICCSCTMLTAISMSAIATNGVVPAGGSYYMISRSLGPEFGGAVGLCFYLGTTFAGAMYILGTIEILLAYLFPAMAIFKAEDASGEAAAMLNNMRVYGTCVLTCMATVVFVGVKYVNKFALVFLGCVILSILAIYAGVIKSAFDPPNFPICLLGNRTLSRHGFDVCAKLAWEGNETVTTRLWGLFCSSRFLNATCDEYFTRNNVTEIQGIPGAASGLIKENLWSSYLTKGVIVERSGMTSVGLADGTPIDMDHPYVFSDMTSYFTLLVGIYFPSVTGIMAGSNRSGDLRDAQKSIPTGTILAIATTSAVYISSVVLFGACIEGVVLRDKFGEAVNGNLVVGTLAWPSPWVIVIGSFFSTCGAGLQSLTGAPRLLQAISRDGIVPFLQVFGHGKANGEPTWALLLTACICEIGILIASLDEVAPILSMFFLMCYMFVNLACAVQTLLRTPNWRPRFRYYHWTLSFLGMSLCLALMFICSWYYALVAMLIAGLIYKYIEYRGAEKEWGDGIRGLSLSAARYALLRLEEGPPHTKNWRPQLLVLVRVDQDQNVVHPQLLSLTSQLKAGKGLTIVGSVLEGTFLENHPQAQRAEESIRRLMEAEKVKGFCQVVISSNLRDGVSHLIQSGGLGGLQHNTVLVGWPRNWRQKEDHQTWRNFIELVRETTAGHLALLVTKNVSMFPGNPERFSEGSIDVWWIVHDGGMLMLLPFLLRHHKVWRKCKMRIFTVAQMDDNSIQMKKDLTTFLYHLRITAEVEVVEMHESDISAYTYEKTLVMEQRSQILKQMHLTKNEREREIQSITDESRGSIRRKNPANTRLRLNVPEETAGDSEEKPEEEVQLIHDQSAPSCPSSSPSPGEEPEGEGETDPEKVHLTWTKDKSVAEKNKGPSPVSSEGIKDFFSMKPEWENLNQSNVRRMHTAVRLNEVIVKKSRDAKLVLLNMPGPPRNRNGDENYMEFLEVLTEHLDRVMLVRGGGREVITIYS
L major viab – Leishmania major promastigote growth inhibition; Leishmania major promastigotes, resazurin fluorescence viability; inhibition, % at 10 µM; 9% of 200,000 active; AID 1063; in the data active = inhibition above about 50%;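 note: promastigotes grown with compound for 44 hours at 28 °C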
ROMK retest – confirmation of human ROMK potassium channel modulators. shares compounds with ROMK primary. ROMK thallium flux, fluorescence ratio; stronger effect = lower value. normalized thallium flux (F/F0 slope) at 10 µM. 54% of 3,000 active. AID 1917;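 active = Flux at 10 µM at least 3 SD below or above vehicle control mean in one or both replicates; inconclusive = no clear call, values can overlap the other calls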
* = called active by the depositor; i = inactive; u = inconclusive; x = not tested or not shown.

SMILES	ROMK primary	WT yeast gro inh	INS promoter inh	Ins promoter up	Cl transport mod	L major viab	ROMK retest
COc1ccc(NC(=O)C2CCCN(S(=O)(=O)c3cccc4nonc34)C2)c(OC)c1 (stereo not given)	0.26	-9	-25	0.63	0.032	-4	x
Cc1ccnc(NS(=O)(=O)c2ccc(NC(=O)CN3C(=O)CCC3=O)cc2)n1	2.6*	-6	29	-0.57	0.4	9	0.082
CC(=O)NC(CC(=O)c1ccc([N+](=O)[O-])cc1)C(Cl)(Cl)Cl (stereo not given)	x	4	-17	0.79	0.48	-3	x
Cc1c(NC(=O)/C(C#N)=C/c2ccc(-c3ccccc3Cl)o2)c(=O)n(-c2ccccc2)n1C	x	-5	x	-1.6	-2.1	6	0.056*
COc1ccc2c(n1)Sc1nc3ccccc3nc1N2	x	x	x	x	1.2	x	0.057*
O=[N+]([O-])c1c(Nc2ccccn2)cc(Cl)c2nonc12	-8.6*	x	x	0.15	-1.9	x	0.043*
O=C(COC(=O)C1CCCN1C(=O)c1cccs1)c1ccccc1 (stereo not given)	x	-5	x	0.41	x	-1	x
O=C(O)CCCNC(=O)/C(=C\c1ccc(Cl)cc1)NC(=O)c1ccccc1Br	-0.19	4	x	-0.11	-0.28	1	x
Cc1ccccc1Cn1cc(C)c(=O)[nH]c1=O	2.1*	2	-12	-0.36	-0.34	-3	0.073
NC(=O)CC(NC(=O)Cc1ccc(Br)cc1)c1ccc(N2CCN(c3ccccc3)CC2)c([N+](=O)[O-])c1 (stereo not given)	x	x	x	0.35	1.1	x	x
Cc1noc(C)c1CSCC(=O)N1CCN(c2ccc([N+](=O)[O-])cc2)CC1	-4.3*	-8	23	-0.96	0.032	16	0.042*
CC(C)OC(=O)CSc1nnc(CNc2nc(-c3ccccc3)cs2)n1C	-2.7*	6	-36	-0.87	x	-6	0.062*
COc1ccc(C(=O)/C=C/C(=O)N(Cc2ccccc2OC)C(C(=O)NC2CCCCC2)c2ccncc2)c(O)c1 (stereo not given)	-3.7*	15	-44	-0.44	-1.2	99*	0.066*
CCN(CC)c1ccc2cc(C#N)c(=O)oc2c1	x	-6	-10	4.2*	x	-4	0.046*
C/C(=N\NC(=O)c1cc2ccccc2cc1O)c1cc2ccccc2o1	x	x	x	-0.09	x	x	0.13*
O=C(COc1cccc2cccnc12)N1CCc2ccccc21	-0.11	2	x	-0.22	-1.1	-1	x
CN(C)c1ccc(/C=c2\sc3n(c2=O)CCCN=3)cc1	-4.4*	2	x	1.6	-0.54	18	0.054*
Cc1ccc(C)c(NC(=O)c2ccc3c(c2)N(Cc2ccc(F)cc2)C(=O)CS3=O)c1 (stereo not given)	x	1	x	-0.59	-0.91	3	x
CN(C)CC(CCC(CN(C)C)C(=O)c1ccccc1)C(=O)c1ccccc1 (stereo not given)	-3.2*	x	x	-1.9	1.1	x	0.044*
Cn1c(=O)c2c(SCC(=O)N3CCCc4ccccc43)nc(C3CC3)nc2n(C)c1=O	x	6	x	-0.22	-1.1	61*	0.071
Cc1ccccc1/C=N/n1c(-c2ccccn2)n[nH]c1=S	x	x	x	-1.2	0.38	x	x
COc1ccc(C(=O)NCc2nnc(SCC(=O)N3CCOCC3)o2)cc1	0.25	0	x	x	-0.63	3	x
CC(C)(C)Nc1nc(NN)nc(NC(C)(C)C)n1	-5.2*	15	x	0.67	0.053	81*	0.051*
O=C(Nc1cccnc1)c1coc(=O)c2ccccc12	x	4	x	0.46	0.58	36	x
Cc1ccc(CNCC(=O)Nc2cccc(S(=O)(=O)NC3=NCCCCC3)c2)cc1	-2.6*	-5	x	-0.31	0.029	-1	0.064*
SMILES	ROMK primary	WT yeast gro inh	INS promoter inh	Ins promoter up	Cl transport mod	L major viab	ROMK retest
COc1ccc(C(=O)CN2C(=O)c3ccccc3C2=O)c(OC)c1C	x	5	-328	-0.19	-0.51	-6	x
c1cncc(-c2nc(NCc3ccc4c(c3)OCO4)c3ccccc3n2)c1	x	x	x	-1.4	-0.37	x	x
COCCn1c(SCC(=O)Nc2cccc(S(N)(=O)=O)c2)nc2ccccc21	0.094	-4	34	0.08	1.1	-1	x
O=C(Nc1ccc(Br)cc1)C1CCCN1S(=O)(=O)c1cccs1 (stereo not given)	-3.3*	2	-32	-0.89	-0.81	22	0.061*
CN(C)CCNS(=O)(=O)c1ccc(N2CCN(c3ccc(F)cc3)CC2)c([N+](=O)[O-])c1	-4*	27	22	-0.22	-2	98*	0.064*
Cc1cccc(C(=O)N2CCC(=O)N(C(COCc3cccc(C(F)(F)F)c3)Cc3ccccc3)CC2)c1 (stereo not given)	-3.3*	39	-36	-1	-0.9	14	0.058*
CCC(C)NC(=O)CSc1nc2c(sc3ccccc32)c(=O)n1CCCN1CCOCC1 (stereo not given)	2.6*	7	15	0.66	0.42	20	0.076
c1ccc2c(c1)nc(N1CCCCCC1)c1ccccc12	x	x	x	-0.47	0.27	x	x
Cn1c(N)c(C(=O)COC(=O)c2cccnc2Cl)c(=O)n(C)c1=O	x	-16	7	-0.07	0.56	1	0.079
CCn1ncc(C2=NOC(C(=O)NCc3ccccc3)C2)c1C (stereo not given)	3.1*	-7	-45	0.42	0.95	-2	0.079
COCCn1c(CN(C)Cc2ccccc2)nc2c1c(=O)n(C)c(=O)n2C	x	11	x	-1.5	0.27	-8	x
CCOC(=O)Cc1csc(NC(=O)C2CCCCC2C(=O)O)n1 (stereo not given)	1.3	0	6	1	1.1	12	x
S=c1[nH]nc(-c2ccccn2)n1/N=C/c1ccc(Cl)cc1	x	x	x	-0.74	2.6	x	x
COc1ccc(N2C(=O)CC2(/C=C/c2ccccc2OC)C(=O)NC2CCCC2)cc1 (stereo not given)	-4.7*	35	-281	x	-0.98	34	0.054*
O=C(Nc1ccccc1)N(C1=NCCCCS1)c1ccccc1	x	-1	x	0.66	1.6	31	0.073
Nc1ccc2nc(CCCO)[nH]c2c1	x	x	x	0.25	0.99	x	x
N#CCCn1cc(C=C(C#N)C#N)c(-c2ccc(Cl)cc2)n1	-3.3	12	x	-0.3	-0.43	6	x
CN(C)CCNC(=O)C(=O)c1c(-c2ccccc2)cc2ccccn12	0.17	10	x	-0.35	0.37	-4	x
Cc1cc(C)c(NC(=O)c2cc(C(=O)O)ccc2C(=O)O)c([N+](=O)[O-])c1	0.026	3	13	-0.52	x	-2	x
O=C(NCCN1C(=O)CSC1=O)C1CC(=O)N(c2ccccc2)C1 (stereo not given)	0.91*	1	0	-0.11	0.64	-2	0.081
CC1(C)CC(=O)C(C(N)=NC(=O)c2ccc([N+](=O)[O-])cc2)=C(O)C1	x	-3	-38	-0.65	-0.069	-4	x
COc1ccc(NS(=O)(=O)c2cc(NC(=O)c3cc(F)c(F)c(F)c3F)ccc2N2CCCC2)cc1	x	x	x	-0.25	-0.096	x	0.084
O=C(NC1CCCCC1)C(c1cccnc1)N(C(=O)CCl)c1cccc(Cl)c1 (stereo not given)	-3.3*	-8	i	-1.2	-0.15	100*	0.051*
